Data: PubChem BioAssay (NCATS)
Records with an inconclusive call do not appear. Where a call stands in place of a potency, no number is given. Active and inactive are the calls of the source. Unless noted, calls come from the whole dose curve.

Test system: not listed separately
Experiment: qHTS for Inhibitors of the Functional Ribonucleoprotein Complex (vRNP) of Lymphocytic Choriomeningitis Arenaviruses (LCMV): Viability assay - alamar blue signal for LCMV Primary Screen (AID 1347085; calls by dose curve; tested in HEK293 reporter line; note: nearly all actives have a fitted effect of over 80% in size)
Details: alamar blue viability counter-screen, LCMV vRNP screen cells; series mostly up to 57.5 µM

Row | Compound | Potency
1 | NNC(=O)CP(=O)(c1ccccc1)c1ccccc1 | inactive
2 | CC(=O)OC/C=C(C)/C=C/C=C(C)/C=C/C1=C(C)CCCC1(C)C | inactive
3 | c1ccc([C@H]2CN3CCSC3=N2)cc1 | inactive
4 | CCCCN(CCCC)CCC(O)c1cc2c(Cl)cc(Cl)cc2c2cc(C(F)(F)F)ccc12 (stereo unspecified) | inactive
5 | C=C(C)C(=O)OCC(O)CO (stereo unspecified) | inactive
6 | CCCCCCCCCCCCCCCCC(C(=O)O)C(O)(CC(=O)O)C(=O)O (stereo unspecified) | inactive
7 | CCn1cc(C(=O)O)c(=O)c2cc(F)c(N3CCNCC3)nc21 | inactive

Molecular target: Nucleoprotein (Lymphocytic choriomeningitis virus (strain Armstrong)) (UniProt P09992)
Experiment: qHTS for Inhibitors of the Functional Ribonucleoprotein Complex (vRNP) of Lymphocytic Choriomeningitis Arenaviruses (LCMV): LCMV Primary Screen - GLuc reporter signal (AID 1347086); note: nearly all actives have a fitted effect of over 70% in size
Details: LCMV minigenome vRNP cell assay, Gaussia luciferase reporter; series mostly up to 57.5 µM

Sequence of Nucleoprotein (Lymphocytic choriomeningitis virus (strain Armstrong)) (P09992 whole entry, looked up): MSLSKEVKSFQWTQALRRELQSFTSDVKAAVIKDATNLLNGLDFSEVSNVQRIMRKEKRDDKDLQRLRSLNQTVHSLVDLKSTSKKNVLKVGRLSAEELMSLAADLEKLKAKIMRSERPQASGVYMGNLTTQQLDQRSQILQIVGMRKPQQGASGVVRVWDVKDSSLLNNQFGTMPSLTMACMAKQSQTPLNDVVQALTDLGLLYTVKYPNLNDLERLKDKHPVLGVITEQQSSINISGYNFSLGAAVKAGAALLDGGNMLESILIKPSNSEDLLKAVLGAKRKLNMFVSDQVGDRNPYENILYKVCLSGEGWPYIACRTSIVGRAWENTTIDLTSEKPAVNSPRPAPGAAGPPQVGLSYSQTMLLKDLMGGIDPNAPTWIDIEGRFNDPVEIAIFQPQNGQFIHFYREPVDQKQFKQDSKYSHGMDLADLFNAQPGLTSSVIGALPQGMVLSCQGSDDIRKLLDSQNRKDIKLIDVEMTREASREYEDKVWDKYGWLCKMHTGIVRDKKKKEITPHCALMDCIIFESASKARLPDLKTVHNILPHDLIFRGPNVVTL

Row | Compound | Potency
8 | COc1ccc(C(Cl)=C(c2ccc(OC)cc2)c2ccc(OC)cc2)cc1 | inactive
9 | NCc1ccccc1Sc1ccccc1CO | inactive
10 | O=C(CCCN1CCN(c2ccccn2)CC1)c1ccc(F)cc1 | inactive
11 | CCN1CCN(c2cc(-c3ccc(F)cc3)c3c(n2)CCCCCC3)CC1 | inactive
12 | O=C1OC(c2ccc(O)cc2)(c2ccc(O)cc2)c2ccccc21 | inactive
13 | Clc1ccccc1-c1nc(-c2ccncc2)no1 | inactive
14 | NCCNC(=O)c1ccc(Cl)cn1 | inactive
15 | Oc1ccc(Cl)cc1Sc1cc(Cl)ccc1O | inactive
16 | CCOC(=O)c1c(N)sc2c1CCN(Cc1ccccc1)C2 | inactive
17 | OC[C@H]1O[C@@H](O[C@@H]2[C@@H](CO)O[C@](O)(CO)[C@H]2O)[C@H](O)[C@@H](O)[C@H]1O | inactive
18 | C[N+]12CCC(CC1)C(OC(=O)C(O)(c1ccccc1)c1ccccc1)C2 (stereo unspecified) | inactive
19 | COC1=C(OC)C(=O)C(CCCCCCCCCCO)=C(C)C1=O | inactive
20 | O=C1NCN(c2ccccc2)C12CCN(CCCC(c1ccc(F)cc1)c1ccc(F)cc1)CC2 | inactive
21 | Cc1ccc(Cl)c(OCC(O)CNC(C)(C)C)c1 (stereo unspecified) | inactive
22 | Cc1c(Cn2ccnc2)c2ccccc2n1CCC(=O)O | inactive
23 | Clc1ccc(Cn2c(CN3CCCC3)nc3ccccc32)cc1 | inactive
24 | COc1cc2c(cc1OC)-c1cc(=Nc3c(C)cc(C)cc3C)n(C)c(=O)n1CC2 | inactive
25 | CCCC(=O)O[C@]1(C(=O)CCl)[C@@H](C)C[C@H]2[C@@H]3CCC4=CC(=O)C=C[C@]4(C)[C@@]3(F)C(=O)C[C@@]21C | inactive
26 | NS(=O)(=O)c1cc2c(cc1Cl)CN(C1CCCCC1)C2=O | inactive
27 | Oc1ccc(C(O)CNCCCCCCNCC(O)c2ccc(O)c(O)c2)cc1O (stereo unspecified) | inactive

Row | Compound | Potency
28 | O=C(O)Cc1ccc(CCNS(=O)(=O)c2ccc(Cl)cc2)cc1 | inactive
29 | O=C(NN1CCCC1)NS(=O)(=O)c1ccc(Cl)cc1 | inactive
30 | COc1cc(C(=O)NCCCCCC(=O)O)cc(OC)c1OC | inactive
31 | c1ccc(CCNc2nc(-c3ccccc3)cs2)cc1 | inactive
32 | Cn1c(=O)c2c(ncn2C)n(C)c1=O | inactive
33 | CN1[C@@H]2CC[C@H]1CC(OC(=O)c1c[nH]c3ccccc13)C2 (stereo partly specified) | inactive
34 | CN(C)CCOC1=Cc2ccccc2Sc2ccc(Cl)cc21 | inactive
35 | CO/N=C(\C(=O)O)c1csc(NC(=O)CCl)n1 | inactive
36 | CCOC(=O)c1ccc(OC(=O)CCCCCN=C(N)N)cc1 | inactive
37 | CC(=O)OCC(=O)[C@@]1(O)CCC2C3CCC4=CC(=O)CC[C@]4(C)C3[C@@H](O)C[C@@]21C (stereo partly specified) | inactive
38 | CCCCNc1ccc(C(=O)OCCN(C)C)cc1 | inactive
39 | Nc1c(CC(=O)O)cccc1C(=O)c1ccc(Br)cc1 | inactive
40 | NNC(=O)CP(=O)(c1ccccc1)c1ccccc1 | inactive
41 | CC(=O)OC/C=C(C)/C=C/C=C(C)/C=C/C1=C(C)CCCC1(C)C | inactive
42 | c1ccc([C@H]2CN3CCSC3=N2)cc1 | inactive
43 | CCCCN(CCCC)CCC(O)c1cc2c(Cl)cc(Cl)cc2c2cc(C(F)(F)F)ccc12 (stereo unspecified) | inactive
44 | C=C(C)C(=O)OCC(O)CO (stereo unspecified) | inactive
45 | CCCCCCCCCCCCCCCCC(C(=O)O)C(O)(CC(=O)O)C(=O)O (stereo unspecified) | inactive
46 | CCn1cc(C(=O)O)c(=O)c2cc(F)c(N3CCNCC3)nc21 | inactive
